The results in this text go back to PubChem BioAssay (NCATS).

Each structure is given as a SMILES string. Several values for one entry are separate records, joined by “and”; a condition that tells them apart may be missing. Equal entries are not always repeated. Results filed as inconclusive are left out. A structure can be active in one record and inactive in another. Activity calls are given as the source filed them. Calls follow the shape of the dose curve; as a rule, active = well fitted curve in the direction sought with a large enough effect; inconclusive = small, poorly fitted or top-dose-only effect, or another doubt; inactive = no such curve, though single readings can be large; an effect the other way counts as inactive or inconclusive.

A short description of assay [1]: P-glycoprotein substrates identified in KB-8-5-11 adenocarcinoma cell line, qHTS therapeutic library screen (AID 1346987). Also: nearly all actives have a fitted effect of over 65% in size. The method in brief: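 Compounds are pinned in dose-response onto KB-8-5-11 cells (500 cells/well, colchicine-free medium) and left 72 h at 37 degree C. CellTiter-Glo luminescence then yields AC50 values.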
(Quantitative high-throughput screening tests each substance at several concentrations.)

A short description of assay [2]: NS1 protein of Zika virus - qHTS assay to identify small molecule inhibitors in human HEK 293 cells (AID 1347053). Also: nearly all actives have a fitted effect of over 55% in size. The method in brief:
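Read-out is a two-antibody TR-FRET for ZIKV NS1, normalized between uninfected cells and infected cells. Compound added 1 h before MR766 infection at MOI 0.5; human HEK 293 cells incubated 24 h, 37 C.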

The nature of assay [3]: qHTS of pediatric cancer cell lines to identify multiple opportunities for drug repurposing: Primary screen for TC32 cells (AID 1347089). Also: nearly all actives have a fitted effect of over 60% in size. The method in brief: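 A viability screen of TC32 cells was run over 48 h, with primary MIPE doses spanning 0.78 nM–46 µM and NPC doses 0.59 nM–46 µM. ATP luminescence (CellTiter-Glo) served as the read-out.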
Assay [4] in a line: qHTS of pediatric cancer cell lines to identify multiple opportunities for drug repurposing: Primary screen for DAOY cells (AID 1347090). Also: nearly all actives have a fitted effect of over 55% in size. The method in brief:
(§1)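 Cell viability, CellTiter-Glo luminescence; 500-1,000 cells/well, 8- or 11-point titration, 48 h compound exposure at 37 degrees C, 5% CO2. Controls: DMSO neutral, bortezomib 2.3 µM final as positive.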

Assay [5] is described as follows: qHTS of pediatric cancer cell lines to identify multiple opportunities for drug repurposing: Primary screen for SJ-GBM2 cells (AID 1347091). The method in brief:
as §1

The nature of assay [6]: qHTS of pediatric cancer cell lines to identify multiple opportunities for drug repurposing: Primary screen for A673 cells (AID 1347092). Also: nearly all actives have a fitted effect of over 45% in size. The method in brief:
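Titration-based qHTS on A673 cells: MIPE compounds spanned 11 points (0.78 nM to 46 µM final), NPC compounds 8 points (0.59 nM to 46 µM final). Viability after 48 h was measured by ATP luminescence.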

Assay [7] in a line: qHTS of pediatric cancer cell lines to identify multiple opportunities for drug repurposing: Primary screen for SK-N-MC cells (AID 1347093). The method in brief:
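Metabolically active cells were quantified by ATP-dependent luminescence (CellTiter-Glo, 15 min at room temperature) following 48 h treatment. Cells had been plated at 500-1,000 per well and settled for 5 h beforehand.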

A short description of assay [8]: qHTS of pediatric cancer cell lines to identify multiple opportunities for drug repurposing: Primary screen for NB-EBc1 cells (AID 1347095). The method in brief: (§2)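 ATP-based luminescence (CellTiter-Glo) quantifies viability after a 48-hour exposure. Compounds are dosed across 8 or 11 final concentrations; DMSO and 2.3 µM bortezomib serve as controls.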
Assay [9] in a line: qHTS of pediatric cancer cell lines to identify multiple opportunities for drug repurposing: Primary screen for BT-37 cells (AID 1347094). The method in brief: as §2
Potency is read from the fitted curve at half-maximal effect.

With `CN1CCN(Cc2ccc(NC(=O)Nc3ccc(Oc4cc(NC(=O)C5CC5)ncn4)cc3)cc2C(F)(F)F)CC1`, the Potency in assay [1] is 5.8 µM (active); in assay [2] it was 1180 nM (active); in assay [3], 294 nM (active); in assay [4], 590 nM (active); in assay [5] it was 372 nM (active); in [6], 148 nM (active). Besides, the Potency in assay [7] was 332 nM (active); in assay [8], 935 nM (active).
As for `Cc1cc(N2CCOCC2)cc2[nH]c(-c3c(NC[C@@H](O)c4cccc(Cl)c4)cc[nH]c3=O)nc12`, the Potency is 14.8 µM (active) and 18.4 µM (active) in [1]; 739 nM (active) in [3]; 935 nM (active) in [4]; 16600 nM (active) in [5]; 296 nM (active) in assay [6]; 24300 nM (active) in assay [9]. Besides, the Potency in assay [8] was 590 nM (active). Further, the Potency result in [2] is “inactive”.
For `CC=CC1=C(C(=O)O)N2C(=O)[C@H](NC(=O)[C@H](N)c3ccc(O)cc3)[C@@H]2SC1`, the Potency result in assay [1], in [2], in assay [3], in assay [4], in [5] and in assay [8] was “inactive” each time. In addition, the Potency in assay [6] was 935 nM (active); in [7] it was 23500 nM (active).
Regarding `Nc1ncnc2c1c(-c1cccc(OCc3ccccc3)c1)cn2C1CC(CN2CCCC2)C1` (stereo not given), the Potency is 16.6 µM (active) and 6.51 µM (active) in assay [1]; 6580 nM (active) in [3]; 20900 nM (active) in assay [5]; 18700 nM (active) in assay [6]; 4690 nM (active) in [8]. In addition, the Potency result in assay [2] and in [4] was “inactive” each time.
`CC1(C)CC(=O)c2c(C(F)(F)F)nn(-c3ccc(C(N)=O)c(NC4CCC(OC(=O)CN)CC4)c3)c2C1` (stereo not given): the Potency in [1] is 662 nM (active) and 820 nM (active); in assay [3] it was 739 nM (active); in [5], 332 nM (active); in [7], 166 nM (active); in assay [8], 296 nM (active). Besides, the Potency entry in assay [2] was “inactive”.
Take `COc1cc(-c2nn(C3CCC(N4CCN(C(C)=O)CC4)CC3)c3ncnc(N)c23)ccc1NC(=O)c1cc2ccccc2n1C` (stereo not given): the Potency result was “inactive and 20.6 µM (active)” in assay [1]; 1870 nM (active) in [5]; 743 nM (active) in [7]. Besides, the Potency entry in assay [2] was “inactive”.
Regarding `NC(=O)c1cccc2cn(-c3ccc([C@@H]4CCCNC4)cc3)nc12`, the Potency entry in assay [1] and in assay [4] was “inactive” throughout. In addition, the Potency in [2] was 11800 nM (active); in assay [3] it was 20800 nM (active); in [6] it was 1870 nM (active); in [7], 8330 nM (active); in [8], 6620 nM (active).
Take `CC(C)c1cc(C(=O)N2Cc3ccc(CN4CCN(C)CC4)cc3C2)c(O)cc1O`: the Potency is 0.092 µM (active) in [1]; 1040 nM (active) in assay [3]; 935 nM (active) in assay [4]; 372 nM (active) in [5]; 296 nM (active) in assay [6]; 332 nM (active) in [7]. Also, the Potency in [8] is 132 nM (active).
Turning to `CNC(=O)c1ccc(-c2cnc3ncc(Cc4ccc5ncccc5c4)n3n2)cc1F`, the Potency entry in [1], in assay [2], in assay [3] and in [9] was “inactive” in each case.
Regarding `O=C(Nc1ncc(-c2cc(C(F)F)nn2-c2c(Cl)cccc2Cl)s1)C1CC1`, the Potency in [1] was 662 nM (active) and 731 nM (active); in assay [2], 1050 nM (active); in assay [3], 1310 nM (active); in assay [5], 332 nM (active); in [6], 296 nM (active); in assay [7], 296 nM (active). Moreover, the results for the Potency in assay [9] and in assay [8] were 863 nM (active) and 296 nM (active), respectively.
Turning to `C[C@H]1C[C@@H]2[C@@H]([C@@H](O)C[C@@]3(C)[C@H]2CC[C@]3(O)C(=O)CO)[C@@]2(C)C=CC(=O)C=C12`, the Potency result in assay [1], in assay [2], in [3], in assay [5], in [6] and in assay [9] was “inactive” in each case. In addition, the Potency entry in assay [8] was “inactive”.
For `CNC(=O)c1nn(C)c2c1C(C)(C)Cc1cnc(Nc3ccc(N4CCN(C)CC4)cc3)nc1-2`, the Potency in assay [1] was 2.35 µM (active) and 1.46 µM (active); in [3], 2620 nM (active); in assay [4], 11800 nM (active); in [5], 1870 nM (active); in [7], 590 nM (active); in [9], 1720 nM (active). Also, in [8], the Potency was 2350 nM (active).
As to `NC(=O)c1c(OCc2c(F)cc(Br)cc2F)nsc1NC(=O)NCCCCN1CCCC1`, the Potency in assay [1] was 18.4 µM (active); in assay [4], 23500 nM (active); in [5], 20900 nM (active); in assay [6], 18700 nM (active); in [7], 16600 nM (active); in [9] it was 24300 nM (active). For the same compound, the Potency in [8] is 2640 nM (active). For the same compound, in assay [2], the Potency entry is “inactive”.
For `COc1cc2nccc(Oc3ccc(NC(=O)C4(C(=O)Nc5ccc(F)cc5)CC4)cc3)c2cc1OC`, the Potency in assay [1] was 16.6 µM (active) and 9.2 µM (active); in [4], 14800 nM (active); in assay [5], 23.5 nM (active); in assay [6], 1480 nM (active); in [7] it was 1660 nM (active); in [9], 1720 nM (active). The Potency in assay [8] is 743 nM (active).
As for `Cn1cc(-c2ccncc2)c(-c2ccc(OCc3ccc4ccccc4n3)cc2)n1`, the Potency was 20.6 µM (active) in assay [1], 4690 nM (active) in assay [4], 3720 nM (active) in assay [6] and 9350 nM (active) in assay [7]. Further, in assay [2], the Potency entry was “inactive”.
As for `COc1cc2c(Nc3ccc(NC(=O)c4ccccc4)cc3)ncnc2cc1OCCCN1CCOCC1`, in [1], the Potency entry is “inactive”. Besides, the Potency was 3700 nM (active) in [3]; 5260 nM (active) in assay [5]; 14800 nM (active) in [6]; 30600 nM (active) in assay [9]; 18700 nM (active) in assay [8].
Take `CC(C)c1cc(-c2n[nH]c(=O)n2-c2ccc3c(ccn3C)c2)c(O)cc1O`: the Potency was 0.0935 µM (active) in assay [1]; 131 nM (active) in [3]; 118 nM (active) in assay [5]; 118 nM (active) in assay [6]; 52.6 nM (active) in [7]; 122 nM (active) in assay [9]. Besides, the Potency in [8] is 93.5 nM (active). Moreover, in assay [2], the Potency result was “inactive”.
Consider `CC(C)c1noc(N2CCC(COc3ccc(-c4ccc(S(C)(=O)=O)cc4)nc3)CC2)n1`, for which the Potency entry in assay [1], in assay [2], in assay [3], in [5], in assay [7] and in assay [8] was “inactive” each time.
Take `COC(=O)C[C@](O)(CCCC(C)(C)O)C(=O)O[C@@H]1C(OC)=C[C@]23CCCN2CCc2cc4c(cc2[C@H]13)OCO4`: the Potency in [1] is 8.2 µM (active). In addition, the Potency entry in assay [2], in [3], in [5], in [6], in [9] and in assay [8] was “inactive” each time.
Turning to `COC(=O)C1=C(C)NC(C)=C(C(=O)OCCN2CCN(C(c3ccccc3)c3ccccc3)CC2)C1c1cccc([N+](=O)[O-])c1` (stereo not given), the Potency in assay [1] was 20.6 µM (active) and inactive; in assay [7], 6680 nM (active).
